Experimental data as given in PubChem BioAssay AID686971 (National Center for Advancing Translational Sciences (NCATS), 2013).
The campaign covered roughly 360,000 compounds. About 7,500 (2.1%) were called active. Inconclusive results (about 8%) are left out. The full list was thinned out, with actives kept by preference. Values without a mark were called inactive. Calls come from the whole dose curve; as a rule, active = well fitted cell-killing curve with a large enough effect; inconclusive = small, poorly fitted or top-dose-only effect, or effect the other way, or another doubt; inactive = no such curve, though single readings can be large or run the other way.

Assay: qHTS for induction of synthetic lethality in tumor cells producing 2HG: qHTS for the HT-1080-IDH1KD cell line;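 for activity, negative = toxicity: 0% = DMSO wells and -100% = cell-free medium wells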
Conditions: HT-1080 IDH1 knockdown viability, ATP luminescence, 48 h; series mostly up to 46.1 µM; activity, negative = toxicity: at the top concentration
Method in brief: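 After a 2 h attachment period, IDH1KD HT-1080 cells took pin-transferred compound for 48 h at 37 °C; ATP-based luminescence after 10 min room-temperature reagent incubation reported viability.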
Potency is the fitted concentration of half-maximal effect.

Row | Structure (SMILES) | activity, negative = toxicity [%] | Potency
1 | COc1cc(/C=N\NC(=O)C2C(=O)NCC2c2ccccc2)cc(OC)c1O (stereo not drawn) | 2.02 | 
2 | Cc1ccc(-n2ncc3c2CCCC3NC(=O)c2cnccn2)cc1C (stereo not drawn) | -13.4 | 
3 | CC1(C(=O)NS(=O)(=O)c2cccs2)CCN1C(=O)Cc1ccc(-c2ccccc2)cc1 (stereo not drawn) | 0.115 | 
4 | Cc1ccccc1OCC(=O)Nc1ccc(N2CCN(C(=O)C(C)C)CC2)c(Cl)c1 |  | 13 µM (active)
5 | COc1cccc(-c2cc3nc(NCc4ccccc4OC)n(C)c(=O)c3s2)c1 | -4.35 | 
6 | CCCn1c(N)c(C(=O)CSc2nnc(Cc3cccs3)n2C2CC2)c(=O)[nH]c1=O | 8.77 | 
7 | COCc1cccc(-c2csc(C(O)c3ccc(F)cc3)n2)c1 (stereo not drawn) | -25.4 | 
8 | COc1ccc(C(=O)C(OP(=O)(OC)OC)c2ccccc2OC)cc1 (stereo not drawn) | 7.41 | 
9 | COc1ccc(-c2n[nH]c(C)c2-c2ccc(OC)c(OC)c2)c(O)c1 |  | 18.4 µM (active)
10 | O=C(NCc1ccccn1)[C@@H]1CCCN1C(=O)[C@@H]1CCCN1C(=O)c1ccccc1 | 0.107 | 
11 | CC(C)Cn1cc(-c2cncc3nccn23)cn1 | 24.8 | 
12 | COc1ccc(OCC(O)CN(C)C(=O)C(C)Oc2ccccc2)cc1 (stereo not drawn) | -2.85 | 
13 | Cc1cc(=O)oc2cc(OCC3CC(c4ccccc4Cl)=NO3)ccc12 (stereo not drawn) |  | 0.447 µM (active)
14 | CC1(c2cccc(Br)c2)NC(=O)N(CC(=O)NCCC2=CCCCC2)C1=O (stereo not drawn) | -4.72 | 
15 | Cc1cc(C(=O)Nc2nnc(C3CC3)s2)c(C)s1 | -1.67 | 
16 | O=C(c1ccc2c(=O)n(Cc3ccco3)c(=S)[nH]c2c1)N1CCCC1 | 10.2 | 
17 | CCC(CO)Oc1cc(NCc2ccccc2)c2ncn(C3CCCC3)c2c1 (stereo not drawn) | -20.2 | 
18 | Cc1cccc(C)c1NC(=O)C(c1cccc(F)c1)N1CCN(C)CC1 (stereo not drawn) | 0.538 | 
19 | O=C1NC[C@H](CCCCN2C[C@H](Cc3ccc(O)cc3)N(CC3CCCCC3)C(=O)C2=O)N(CCc2ccccc2)C1=O | 8.08 | 
20 | CCOc1cccc(-n2nnnc2-c2ccc(OC)cc2)c1 |  | 4.61 µM (active)
21 | C[C@H]1CN([C@@H](C)CO)C(=O)CCCn2cc(nn2)CO[C@@H]1CN(C)C(=O)Nc1ccccc1 | 1 | 
22 | Cn1cccc1/C=N/NC(=O)c1ccc(OC(F)(F)C(F)F)cc1 | -9.71 | 
23 | CSc1ncc(Cl)c(C(=O)Nc2cc(C)ccc2C)n1 | 14.2 | 
24 | Cc1c(C(=O)N/N=C/c2ccccc2)[nH]c2c([N+](=O)[O-])cccc12 |  | 0.517 µM (active)
25 | Cc1cccc(C)c1-n1nnnc1C(CCc1ccccc1)N1CCN(C/C=C/c2ccccc2)CC1 (stereo not drawn) | 18.2 | 
26 | O=C(COC(=O)c1cncc(Br)c1)Nc1ccc(S(=O)(=O)N2CCOCC2)cc1 | -1.98 | 
27 | COC(=O)Cc1ccc(OC2(C)CCN(Cc3ccc4c(c3)OCCO4)C2)cc1 (stereo not drawn) | 0 | 
28 | NC(c1csc(NC(=O)Nc2cccc(C(F)(F)F)c2)n1)C1CCCCC1 (stereo not drawn) |  | 14.6 µM (active)
